Bioassay records (PubChem)
WT yeast gro inh: growth inhibition of WT yeast, mitochondrial fusion screen; mitochondrial fusion phenotypic screen, WT strain; inhibition, % at 10 µM; hit rate 2.1% among 190,000; in the data active = inhibition above about 58%; tested in S. cerevisiae
Cl transport mod: KCC2 (human) Cl- transport modulation; Q9H2X9; KCC2 cells, thallium flux FluoZin-2 fluorescence; B-score of Tl+ flux slope (higher = more flux/activation; lower = inhibition) at 10 µM; hit rate 2.2% among 190,000; AID 1456;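 active = thallium flux slope and its plate-corrected score both differing from the plate sample mean at a set confidence after two filtering rounds, in either direction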;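 note: slope of fluorescence scaled to starting intensity during 10 to 20 s after thallium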
Target sequence (Q9H2X9 whole entry, looked up): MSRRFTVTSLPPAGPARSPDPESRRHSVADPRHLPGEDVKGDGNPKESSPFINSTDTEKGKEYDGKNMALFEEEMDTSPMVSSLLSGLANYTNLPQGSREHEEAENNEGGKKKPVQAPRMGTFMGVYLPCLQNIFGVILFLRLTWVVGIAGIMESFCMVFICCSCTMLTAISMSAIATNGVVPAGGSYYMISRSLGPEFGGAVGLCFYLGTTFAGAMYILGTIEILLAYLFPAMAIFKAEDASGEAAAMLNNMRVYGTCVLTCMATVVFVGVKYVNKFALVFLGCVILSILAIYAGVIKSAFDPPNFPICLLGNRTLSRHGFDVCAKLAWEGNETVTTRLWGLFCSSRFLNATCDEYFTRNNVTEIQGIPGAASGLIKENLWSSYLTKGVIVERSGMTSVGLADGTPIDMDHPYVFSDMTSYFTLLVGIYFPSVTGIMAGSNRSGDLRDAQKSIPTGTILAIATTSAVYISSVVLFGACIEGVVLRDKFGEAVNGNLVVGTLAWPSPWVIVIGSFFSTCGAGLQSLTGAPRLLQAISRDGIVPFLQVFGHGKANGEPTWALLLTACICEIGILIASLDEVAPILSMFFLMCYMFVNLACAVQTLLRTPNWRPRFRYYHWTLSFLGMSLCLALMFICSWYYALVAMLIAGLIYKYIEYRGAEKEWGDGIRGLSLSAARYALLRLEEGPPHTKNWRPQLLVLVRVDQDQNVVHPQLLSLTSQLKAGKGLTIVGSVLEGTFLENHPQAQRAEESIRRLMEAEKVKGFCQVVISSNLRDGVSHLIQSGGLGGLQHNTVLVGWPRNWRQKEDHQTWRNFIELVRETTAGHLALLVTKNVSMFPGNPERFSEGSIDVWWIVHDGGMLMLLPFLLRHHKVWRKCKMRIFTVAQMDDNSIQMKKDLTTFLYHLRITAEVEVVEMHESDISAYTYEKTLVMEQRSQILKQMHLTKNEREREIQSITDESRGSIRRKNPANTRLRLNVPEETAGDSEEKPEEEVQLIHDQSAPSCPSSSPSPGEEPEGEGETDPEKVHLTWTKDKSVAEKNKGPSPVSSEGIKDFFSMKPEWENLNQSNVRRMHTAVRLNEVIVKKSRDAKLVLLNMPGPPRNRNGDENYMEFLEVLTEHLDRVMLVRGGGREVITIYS
Ins promoter up: MIN6 insulin promoter up-regulation. MIN6 insulin promoter-GFP reporter, high-content imaging; stronger effect = higher value. z-score at 5 µM. hit rate 0.3% among 190,000. AID 1625;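 active = z-score above 3 at 5 µM with at least 500 cells counted in the well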
INS promoter inh: TRM-6 insulin promoter activity inhibition. hit rate 0.9% among 130,000. AID 1273. TRM-6 cells (human fetal islet line), insulin promoter-eGFP reporter, imaging; reporter expression induced with tamoxifen. inhibition, % at 2 µM;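 active = inhibition above the mean plus 3 SD, with well images judged a real hit on visual review, cut at about 60% in these data, passing the limit was not always enough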
ROMK mod: human ROMK K+ channel modulation, primary screen; P48048; Tet-inducible ROMK, thallium flux fluorescence; actives lie on both sides; B-score at 10 µM; hit rate 2% among 130,000; AID 1918;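 active = signal ratio slope over the read window, or its plate-corrected B-score, at least 3 SD from the plate mean, either direction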;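 note: B-score of the F/F0 ratio slope over 7 to 12 s after thallium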
L major viab: reduces viability of Leishmania major promastigotes; resazurin fluorescence viability; hit rate 9% among 200,000; inhibition, % at 10 µM; AID 1063; in the data active = inhibition above about 50%;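 note: promastigotes grown with compound for 44 hours at 28 °C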
* = called active by the depositor; . = no result given. This is a sample that favours compounds with a hit; in the whole collection about 12% have one here.

SMILES | WT yeast gro inh | Cl transport mod | Ins promoter up | INS promoter inh | ROMK mod | L major viab
CCCCn1c(C)nc2c(=O)n(C)c(=O)[nH]c21 | -11.7 | . | -0.07 | 72.7* | . | -6.5
CN(C)CCCN=C(NO)c1ccc(Cl)cc1Cl | . | 0.412 | . | . | 0.169 | .
O=C(CN1CCCCCCC1)N/N=C/c1ccc(F)cc1F | -2.6 | 0.471 | -7.88 | 21.1 | -0.0201 | 60.6*
Oc1c(C=C2N=c3ccccc3=N2)sc(=S)n1-c1ccccc1 | -0.9 | 0.171 | -0.2 | . | 0.233 | -2.2
COc1cc(/C=N/Nc2nc(C)cc(C)n2)ccc1OC(=O)c1ccco1 | -27.6 | 0.394 | 0.05 | 29.7 | 0.14 | 51.5*
CCc1c(C(=O)NCCc2ccc(OC)c(OC)c2)[nH]c(C)c1C(C)=O | 4.5 | 0.436 | -0.17 | -17.1 | . | -0.4
Clc1ccc(-n2ncc3c(NCc4ccco4)ncnc32)cc1 | 4.7 | -0.206 | . | . | 3.88* | 0.6
Cc1ccc(OCCCn2ccnc2)c([N+](=O)[O-])c1 | 7.0 | -0.158 | 0.57 | -21.6 | -0.167 | 72.1*
CCC(CC)C(=O)c1c[nH]c(C(=O)OC)c1 | 5.5 | 2.22 | -0.52 | 53.9 | 1.35 | 1.2
O=C(COC(=O)c1cc[n+]([O-])cc1)Nc1cccc(Cl)c1Cl | 0.0 | 0.662 | 0.58 | . | -1.01 | -5.8
COc1ccc(-n2c(C)nc(=O)c(-c3ccccc3)c2C)cc1 | 11.4 | 0.564 | 0.05 | 38.5 | . | -8.4
O=C(c1ccc(Oc2ccc(C(F)(F)F)cc2[N+](=O)[O-])cc1)N1CCOCC1 | -10.9 | 0.883 | 0.55 | 32.4 | . | 55.3*
CC(=O)Nc1ccc(C(=O)N/N=C/c2ccccc2OC(=O)c2ccc(Cl)cc2)cc1 | 1.4 | 0.904 | -0.65 | 29.2 | 0.887 | 1.8
O=C(N/N=C/c1ccco1)c1cc(-c2cccs2)[nH]n1 | -6.7 | -1.21 | 0.1 | . | . | -2.6
Cc1ccc(C2C3=C(CC(C)(C)CC3=O)N=C3c4ccccc4C(=O)C32)cc1 (stereo not drawn) | -13.9 | -1.98 | -0.38 | 24.3 | -1.41 | 99.3*
Nc1cccc(-c2cn3cc(C(F)(F)F)cc(Cl)c3n2)c1 | 4.1 | -0.719 | 0.29 | . | . | -2.0
Cc1cccc(OCC(=O)NC(=S)N2CCCc3ccccc32)c1 | -5.3 | 23.3* | -0.55 | . | -0.927 | -2.9
CCN1CCN(C(=O)Cn2ncc3c2-c2ccccc2OC3)CC1 | 4.0 | 1.26 | -1.41 | . | . | -3.9
CC(=O)Oc1ccc2c(C)cc(=O)[nH]c2c1 | -4.3 | . | 1.08 | . | 0.937 | -10.7
Cn1c(C(=O)N2CCN(c3cccc(C(F)(F)F)c3)CC2)cc2sccc21 | 71.5* | 1.63 | -0.25 | -12.5 | . | -7.2
Cc1cccc(C)c1NC(=O)CSc1nnc(C)c(=O)[nH]1 | -11.5 | 0.358 | -0.05 | -6.7 | . | 65.5*
c1cn2c(Nc3ccc4c(c3)OCCO4)c(-c3ccc(N4CCOCC4)cc3)nc2cn1 | . | 0.32 | 0.84 | . | 1.28 | .
COc1ccc(CCNC(=O)c2ccccc2N(C)S(=O)(=O)c2ccccc2)cc1 | -7.6 | 0.0229 | 0.09 | -28.9 | -0.0101 | 80.3*
CCCC(=O)NCCc1cc2cc(C)c(C)cc2[nH]c1=O | -1.4 | -0.18 | 0.12 | 85.7* | . | -1.1
Cc1cc(O)c(/C=N/Nc2ccc(Cl)cc2)c(=O)o1 | 8.1 | -0.0361 | -0.91 | . | 0.745 | 98.1*
SMILES | WT yeast gro inh | Cl transport mod | Ins promoter up | INS promoter inh | ROMK mod | L major viab
CCOC(=O)c1ccc(NC(=O)Cc2coc3cc4c(cc23)CCC4)cc1 | 9.5 | 1.54 | -0.01 | -29.9 | . | 91.6*
Cc1ccc(NC(=S)N2CCN(C(=O)C3CCCO3)CC2)c(C)c1 (stereo not drawn) | 11.1 | 0.738 | . | -17.1 | . | -4.3
CCCCC1CC(CSc2ncn[nH]2)OC1=O (stereo not drawn) | 9.0 | . | -0.61 | . | 1.26 | -7.3
CCCCCCC1CCC(c2nc(-c3ccncc3)no2)CC1 (stereo not drawn) | 78.7* | 0.0078 | -0.1 | -12.7 | 0.157 | -11.8
Cc1cc(-c2ccc(/C=N/n3cnnc3)o2)ccc1Cl | 10.0 | -0.584 | 0.69 | -166.7 | -0.00677 | 65.2*
CCOC(=O)Cc1csc(NC(=O)NC2(C(F)(F)F)Oc3ccccc3O2)n1 | 6.5 | . | . | 8.3 | 1.94 | 89.8*
Cc1c(C(=O)Nc2ccc(Cc3ccncc3)cc2)cccc1[N+](=O)[O-] | 13.3 | -0.937 | -0.6 | -40.0 | -1.43 | 96.0*
CC12CC(NC(=O)N1c1cccc(C(=O)N3CCN(c4ccccc4F)CC3)c1)c1ccccc1O2 (stereo not drawn) | -5.6 | 0.0438 | -0.6 | -4.3 | -0.632 | 2.4
COc1ccc(C2(C(=O)Nc3cc(C)on3)CCOCC2)cc1 | -5.8 | 1.09 | 0.17 | 33.3 | . | -1.6
O=C(Nc1ccc(N2CCN(C(=O)c3ccco3)CC2)c(Cl)c1)c1cc2ccccc2o1 | 21.8 | -1.43 | -5.03 | 52.4 | -1.62 | 95.9*
Cc1ccc(C2C3=C(CC(C)(C)CC3=O)OC3=C2C(=O)CC(C)(C)C3)cc1 | 0.5 | 1.52 | 0.1 | . | -0.0414 | 6.9
Cc1ccc(OCCN2CCNCC2)c([N+](=O)[O-])c1 | -13.6 | -0.809 | -0.28 | -62.1 | . | 25.7
Cc1cc(NCCN2CCOCC2)n2nc(C)c(-c3ccc(Cl)cc3)c2n1 | 0.5 | . | 0.79 | 53.3 | 0.283 | 93.8*
Cc1ccc(CNCC(O)(c2ccccc2)c2ccc(Cl)cc2)cc1 (stereo not drawn) | 69.1* | 0.489 | -1.29 | 0.0 | 0.195 | 41.5
COCC(=O)NNC(=O)c1ccc(OC)cc1 | -10.7 | 0.873 | 0.34 | 21.4 | 0.000231 | -5.7
CC(C)c1nc(N2CCCC2)c(C#N)c2c1CCCC2 | 70.3* | -0.767 | 0.26 | 43.2 | . | -3.9
C/C(=N\Nc1nc2ccccc2s1)c1ccc2c(c1)OCO2 | 16.4 | -0.0174 | -0.16 | 28.6 | 0.0804 | -1.7
COc1ccc(-c2nc(SCC(=O)NCc3ccco3)c(-c3ccccc3)[nH]2)cc1OC | -13.9 | . | 0.8 | 72.4* | 1.8 | 17.0
O=C(Nc1nnc(COc2ccc(Br)cc2)s1)c1ccco1 | . | -1.33 | . | . | -0.217 | .
OCCC1CN(Cc2ccncc2)CCN1C1CCCC1 (stereo not drawn) | 1.3 | 0.706 | 1.74 | . | -0.272 | -1.5
CN(CCc1ccccn1)C1CC(=O)N(c2ccc(Cl)cc2)C1=O (stereo not drawn) | 25.1 | 1.22 | -0.33 | . | 0.00123 | -5.7
COc1cccc(/C=N/NC(=O)COc2cccc3cccnc23)c1O | -2.0 | -1.02 | . | . | 0.333 | 30.1
Cc1ccc(S(=O)(=O)c2c(C)cc(C)nc2Oc2cccc(C)c2C)cc1 | 66.3* | . | -0.24 | 35.5 | . | 0.3
CC(C)(C)NC(=O)/C(=C\C=C\c1ccccc1)NC(=O)c1ccc([N+](=O)[O-])cc1 | 5.7 | -1.11 | -0.21 | 14.3 | 0.173 | 3.7
S=C(Nc1ccc(N2CCOCC2)cc1)Nc1ccc2snnc2c1 | 5.9 | 0.959 | -0.23 | . | -0.102 | 25.0
